“And” between values parts separate entries of the source, which are not always exact repeats. Identical values can stand only once. Among all 300,000 compounds or so, about 37,000 (12%) were called active. For the sample, actives were picked, then their nearest neighbours and some compounds at random. A number with no mark means an inactive call. No stated cut-off is given here; in the data, active means max response mostly above about 13% (no sharp cut-off); inactive means mostly below about 14%.
Assay: Cycloheximide Counterscreen for Small Molecule Inhibitors of Shiga Toxin; further: read at 38.3 µM for the half of the compounds with a filed dose; 0% is about no effect
Conditions: cell reporter, cycloheximide protein synthesis inhibition counterscreen; hits give high values

| Structure (SMILES) | max response |
| --- | --- |
| CN1CCN(CCNC(=O)Nc2ccccc2[N+](=O)[O-])CC1 | -3.83% |
| O=C(NCC(=O)N(Cc1cccs1)C(C(=O)NC1CCCCC1)c1ccco1)c1cccs1 (stereo not drawn) | -2.31% |
| O=c1c2c(nc3n1CCCCC3)sc1c(O)cccc12 | 12.7% |
| COc1cc(C2NC(=O)NC(c3ccccc3)=C2C(C)=O)c(Br)cc1OCC(N)=O (stereo not drawn) | -1.35% |
| Cc1ccc(S(=O)(=O)N(Cc2ccc(Cl)cc2)c2ccccc2C(=O)NCc2cccnc2)cc1 | 7.18% |
| NC(=NC(=O)c1ccccc1)N1CCOCC1 | -1.9% |
| CC(C)Cn1cnc2c1c(=O)n(CC(=O)NN)c(=O)n2Cc1ccccc1 | 0.845% |
| CCC(C)Cn1c(O)cc2nn(-c3nc4ccccc4s3)c(=O)c-2c1C (stereo not drawn) | 3.42% |
| COc1ccc(C(=O)NCCn2nc(C)cc2C)cc1OC1CCN(C(C)=O)CC1 | 1.36% |
| COc1ccc(C(=O)/C=C/c2ccc(-c3ccccc3)cc2)cc1CSCC(=O)O | 16.5% |
| O=C(CC1CCCCC1)NCc1ccc(F)cc1 | 24.8% (active) |
| CCOC(=O)c1sc(-c2cccc([N+](=O)[O-])c2)cc1N | 19% (active) |
| COc1cccc(CNC(=O)c2nnn(CC(=O)Nc3cc(C)ccc3C)c2N)c1 | 7.9% |
| CCCc1ccc(-c2csc(NC(=O)Cc3cccs3)n2)cc1 | 22.9% (active) |
| CSc1ccc(/C=N\NC(=O)COc2ccc(Cl)cc2Br)cc1 | 11.1% |
| CC(=O)Oc1ccc2c(c1)C(=O)c1ccccc1C2=O | 8.81% |
| S=c1[nH]cc(-c2ccc(Cl)cc2)n1-c1ccccc1 | 9.09% |
| O=S(=O)(Nc1cccc(Oc2ccc(Cl)cc2)n1)c1ccc(F)cc1 | -1.16% |
| CCc1ccc(S(=O)(=O)Nc2cc3c(cc2N2CCCCC2)n(C)c(=O)c(=O)n3C)cc1 | 3.05% |
| COC(=O)C1(CCSC)NC(c2ccc(OC)cc2OC)C2C(=O)N(c3cccc(C(C)=O)c3)C(=O)C21 (stereo not drawn) | -3.66% |
| CC(=O)c1ccc(NC(=O)C(C)N(C)CC(=O)Nc2ccccc2Cl)cc1 (stereo not drawn) | 5.03% |
| CC12CN(NC(=O)c3ccc(Cl)cc3)C3(C#N)CC1CCC23C (stereo not drawn) | -3.78% |
| CCn1cc(C(=O)N2CC=C(c3ccccc3)CC2)c(=O)c2ccc(C)nc21 | 7.37% |
| COC(=O)Cc1[nH]n(-c2nc3ccccc3s2)c(=O)c1C(C)=Nc1ccc(OC)cc1 | 38.2% (active) |
| COc1ccc(Cc2nnc(N/N=C/c3ccccc3O)[nH]c2=O)cc1OC | -1.41% |
| CC1CCN(C(=O)C2CCN(S(=O)(=O)N3CCC4(CC3)OCCO4)CC2)CC1 | 5.25% |

| Structure (SMILES) | max response |
| --- | --- |
| O=C(c1cccnc1)N1CCN(S(=O)(=O)c2cccs2)CC1 | -2.02% |
| Oc1ccc(Cl)cc1C1C=C(c2ccc3c(c2)OCO3)NC(c2c(F)cccc2Cl)N1 (stereo not drawn) | 59.8% (active) |
| Cc1cc(NC(=O)COc2ccc(Cl)cc2Cl)n(CCC#N)n1 | 43.5% (active) |
| O=C(CCC(=O)OCc1ccc(Cl)cc1)Nc1ccccc1 | -2.49% |
| COc1ccc(NC(=O)CSc2nc3ccccc3c(=O)n2C)cc1 | -4.03% |
| O=C1CN(c2nc(-c3ccccc3)c3cc(Br)ccc3n2)c2ccccc2N1 | -2.03% |
| Cc1cccc(OCCNC(=S)NC(=O)c2cccnc2)c1 | -2.88% |
| Cc1cc(NS(=O)(=O)c2ccc(NC(=O)c3cccnc3)cc2)nc(C)n1 | 1.8% |
| O=C(Cn1cc(C(F)(F)F)ccc1=O)N/N=C/c1ccc(Cl)cc1Cl | -2% |
| S=C(NNC(=S)NC1CC2CCC1C2)NC1CC2C=CC1C2 (stereo not drawn) | 4.61% |
| CCn1c(SCC(=O)c2ccc(Cl)s2)nnc1-c1cccs1 | 24.2% (active) |
| COCCN1C(=O)N(c2ccc(Cl)cc2)C(=O)C1CC(=O)Nc1cc(OC)cc(OC)c1 (stereo not drawn) | -0.589% |
| O=C(O)c1ccc2c(=O)n3c(nc2c1)/C(=C/c1ccc(OC(F)F)cc1OC(F)F)CC3 | 1.3% |
| O=C1c2ccccc2NC(c2ccc(-c3cccc(Cl)c3)o2)N1O (stereo not drawn) | 38.7% (active) |
| O=C(Nc1ccccc1Cl)/C(Cl)=C(\Cl)S(=O)c1ccccc1 (stereo not drawn) | 14.2% |
| Cc1cccc(NC(=S)NCc2ccc3[nH]c4c(c3c2)CCCC4)c1 | 9.68% |
| Cc1nc(Cl)c(C#N)c2c1CCCC2 | 4.78% |
| CN(c1ccccc1)c1nc(N)c([N+](=O)[O-])c(NCc2ccco2)n1 | 1.96% |
| Cc1ccccc1NC(=O)NCc1ccco1 | 9.11% |
| Cc1ccc(C(CNC(=O)Nc2cccc(C)c2)N2CCN(C)CC2)cc1 (stereo not drawn) | -4.7% |
| CN(C)CCn1c(=S)[nH]c2ccc(Cl)cc2c1=O | -5.79% |
| COc1ccccc1CNC(=O)C1CCN(S(=O)(=O)c2ccc3c(c2)CC(C)N3C(=O)C2CC2)CC1 (stereo not drawn) | 1.43% |
| Cc1ccc(O)c(-c2cc(C(=O)NCc3ccccc3)[nH]n2)c1 | 11.1% |
| Cc1ccc(Nc2c(F)c(F)c(F)c(F)c2C(=O)O)c(C)c1 | -3.03% |
| c1ccc2sc(N3CCNCC3)nc2c1 | 11.7% |
| Cc1ccc(C(=O)NCCc2nnc(SCC(=O)Nc3cccc(C(=O)O)c3)n2C)cc1 | -0.755% |

| Structure (SMILES) | max response |
| --- | --- |
| CCN(CC(=O)NC(=O)NCc1ccccc1)Cc1nc2ccccc2c(=O)[nH]1 | -2.64% |
| COc1cc2c(C(=O)O)c(C)n(C)c2c2ccccc12 | -4.45% |
| CCCN1CCC(=O)N(C(CSc2ccc(C)cc2)Cc2ccccc2)CC1 (stereo not drawn) | 7.93% |
| O=C(N/N=C/c1ccc(Cl)cc1)c1nc2ccc([N+](=O)[O-])cc2c(=O)[nH]1 | -1.53% |
| CCc1cc(=O)oc2c(C)c(OCC(=O)NCCN3CCOCC3)ccc12 | 1.6% |
| CCOc1ccc(N(CC(=O)NCC2CCCO2)S(=O)(=O)c2ccc(C)cc2)cc1 (stereo not drawn) | 0.744% |
| Cc1cccc(NS(=O)(=O)c2cc(Cl)ccc2Cl)n1 | -0.991% |
| O=C(c1ccncc1)N1CCN(c2ccc3ccccc3n2)CC1 | 8.94% |
| Cc1[nH]c(C)c(S(=O)(=O)N2CCC(C)CC2)c1C(=O)N1CCCC1 | -1.96% |
| CCN1CCN(c2sc(S(C)(=O)=O)nc2S(=O)(=O)c2ccc(Cl)cc2)CC1 | 13.5% |
| CN(CC(=O)Nc1ccc(F)cc1)C(=O)c1ccc(-c2ccc(Cl)cc2)o1 | 10.2% |
| O=C(Nc1nc(-c2cccnc2)cs1)c1ccccc1F | 45.8% (active) |
| O=C1CC(c2ccccc2)=NN1c1ccc([N+](=O)[O-])cc1 | 17.2% (active) |
| O=C1N=C(N2CCc3ccccc3C2)S/C1=C\c1ccc(O)cc1 | 10.4% |
| COc1ccccc1-n1nnnc1S(=O)(=O)Cc1ccc(Cl)cc1 | 16.8% (active) |
| C=CCN(c1ccc(C(=O)Nc2cc(C)cc(C)c2)cc1)S(C)(=O)=O | 12.7% (active) |
| COc1cccc(C(C(=O)NC2CCCC2)N(C(=O)c2ccco2)c2cccc(C(C)=O)c2)c1OC (stereo not drawn) | 3.33% |
| O=C(N/N=C/c1ccc(O)cc1)/C(=C/c1ccc([N+](=O)[O-])cc1)NC(=O)c1ccccc1 | 5.92% |
| O=c1[nH]c2ccc(S(=O)(=O)N3CCCC3)cc2[nH]1 | -1.27% |
| CC(C)(C)NC(=O)NC(=O)COC(=O)Cc1c(F)cccc1Cl | 6.65% |
| Oc1c(C=Nc2cccc3nsnc23)ccc2ccccc12 | 16.7% (active) |
| CN(CCC(=O)Nc1cc(S(=O)(=O)N(C)C)ccc1Cl)CC(=O)Nc1ccc(F)cc1 | -1.74% |
| O=C(O)C1=NN(c2c(F)c(F)cc(F)c2F)C(=O)CC1 | -4.21% |
| COc1cc(OC)c(C(=O)Nc2ccc(N(C)C)cc2)cc1OC | 40.8% (active) |
| Cc1noc(/C=C/c2ccco2)c1S(=O)(=O)N1CCC(C(=O)Nc2ccc(Cl)cn2)CC1 | 14.7% |
| Cc1ccccc1C(=O)N1CCC(C(=O)Oc2ccc(C#N)cc2)CC1 | -2.38% |

| Structure (SMILES) | max response |
| --- | --- |
| Cc1nnc(OCC(=O)NCCC2=CCCCC2)c2ccccc12 | -1.88% |
| N#Cc1cccc(Nc2c3c(nc4ccccc24)CCCC3)c1 | -8.08% |
| Cn1c(=O)c2c(SCC(=O)NCC3CCCO3)nc(CC(C)(C)C)nc2n(C)c1=O (stereo not drawn) | 0.724% |
| Oc1ccc(Br)cc1/C=N/Nc1ccccn1 | 41.6% (active) |
| O=C(O)CCc1cccnc1 | 2.51% |
| CCOC(CNC(=O)C(=O)NCC(c1ccco1)N1CCN(c2ccc(OC)cc2)CC1)OCC (stereo not drawn) | -5.43% |
| O=C(c1ccc2c(c1)OCO2)N1CCOCC1 | -3.42% |
| CCS(=O)(=O)Nc1cccc(-c2cc(-c3ccccc3)c3cc(C)ccc3n2)c1 | -0.522% |
| Cc1cc(OCCCCOc2ccc(C#N)cc2)ccc1[N+](=O)[O-] | -6.16% |
| O=C(NCC1CCCO1)c1ccc2ccccc2n1 (stereo not drawn) | 29.9% (active) |
| CCCn1nc(NC(=O)C(C)C)c2cc3cc(OC)ccc3nc21 | 17% |
| COc1ccc(OCc2nnc3n2N=C(c2ccccc2)C(CC(=O)O)S3)cc1 (stereo not drawn) | -4.15% |
| Cc1cc(C)nc(NC(=O)Nc2ccccc2C(F)(F)F)n1 | 25.8% (active) |
| Cc1cccc[n+]1CC(=O)c1ccccc1 | 0.405% |
| O=C(Cn1cnc2ccccc21)N/N=C/c1ccco1 | 7.5% |
| Fc1ccc(CNc2nc3ccccc3n3nnnc23)cc1 | 13.3% (active) |
| Cc1ccccc1CC1(CO)CCCN(Cc2ccc3c(c2)OCCO3)C1 (stereo not drawn) | -2.18% |
| CCN1C(=NCc2ccc(OC)cc2)N[C@@H](CCc2ccccc2)[C@H](C(=O)NCc2ccc(OC)cc2)[C@H]1C | -3.38% and 1.66% |
| Cc1cccc(/C=N/NC(=O)CNc2cccc3ccccc23)n1 | 45.5% (active) |
| Cc1ccc(N2CCN(C3=NC(=O)/C(=C\c4cccs4)S3)CC2)cc1 | 3.49% |
| O=C(NCC(=O)N1CCN(c2ccccc2F)CC1)c1cccs1 | 23.4% (active) |
| CCCOc1ccc(NC(=O)C2CCCNC2=O)cc1 (stereo not drawn) | 16.5% |
| CCN(CC)C(=O)CSc1ncnc2c1cnn2-c1ccccc1 | 38.4% (active) |
| Cc1ccnc(NC(=O)c2ccoc2C)c1 | 35.7% (active) |
| COc1ccc(C(=O)Nc2ccc(S(=O)(=O)Nc3onc(C)c3C)cc2)cc1OC | -2.06% |

From PubChem BioAssay AID2314 (National Center for Advancing Translational Sciences (NCATS), 2010)
